# PP1 counter – PP1-alpha phosphatase inhibitors, primary screen, counter-screen for PP5 inhibitor project, biochemical, fluorescence, OMFP substrate, single point; actives 0.9% (n = 320,000); inhibition, % at 6.7 µM; purified PP1alpha;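 active means inhibition above the mean inhibition of all tested compounds plus 3 SD, computed separately for each screening campaign, cut at about 15% in these data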
# PAFAH2 inh – PAFAH2 enzyme inhibitors, primary screen, biochemical, fluorescence polarization, human; Platelet-activating factor acetylhydrolase 2, cytoplasmic (Homo sapiens), Q99487; recombinant PAFAH2, FP-rhodamine activity probe; inhibition, % at 3.39 µM; actives 0.99% (n = 340,000); AID 492956, 2010;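 active means inhibition above the mean over all tested compounds plus 3 SD, cut at about 30% in these data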;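 further: inhibitors block probe labeling of enzyme so polarization drops; 0% = enzyme with DMSO and 100% = wells lacking PAFAH2 protein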
# PAFAH1B2 FP inh – PAFAH1B2 enzyme inhibitors, primary screen, biochemical, fluorescence polarization, human; recombinant PAFAH1B2, FP-rhodamine activity probe; Platelet-activating factor acetylhydrolase IB subunit alpha2 (Homo sapiens), P68402; AID 492953, 2010; actives 1.2% (n = 340,000); inhibition, % at 3.39 µM;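 active means inhibition above the mean of all tested compounds plus 3 SD, cut at about 24% in these data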;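 further: 0% = enzyme with DMSO and 100% = wells lacking PAFAH1B2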
# PP5 inh – PP5 phosphatase inhibitors, primary screen, biochemical, fluorescence; purified PP5c, OMFP substrate fluorescence; Serine/threonine-protein phosphatase 5 (Homo sapiens), P53041; inhibition, % at 6.7 µM; AID 1987, 2009; actives 0.18% (n = 320,000);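 active means inhibition above the campaign's mean inhibition across all tested compounds plus 3 SD, cut at about 9.5% in these data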;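 further: 0% = DMSO only and 100% = 100 µM cantharidin control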
# PAFAH1B3 FP inh – PAFAH1B3 enzyme inhibitors, primary screen, biochemical, fluorescence polarization, human | Platelet-activating factor acetylhydrolase IB subunit alpha1 (Homo sapiens), Q15102 | recombinant PAFAH1B3, FP-rhodamine probe | inhibition, % at 3.39 µM | actives 0.28% (n = 340,000) | AID 492972, 2010;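 active means inhibition above the screen-wide average of all tested compounds plus 3 SD, cut at about 25% in these data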;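 further: 0% = enzyme with DMSO only and 100% = wells lacking PAFAH1B3 protein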
# pPAFAH inh – pPAFAH enzyme inhibitors, primary screen, biochemical, fluorescence polarization, human; recombinant pPAFAH, FP-rhodamine probe fluorescence polarization; inhibition, % at 3.39 µM; actives 1.5% (n = 330,000);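 active means inhibition above the mean inhibition across the screen plus 3 SD, cut at about 25% in these data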;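 further: inhibitors block binding of the rhodamine activity-based probe so polarization drops; 0% = enzyme with DMSO and 100% = wells lacking pPAFAH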
# Target sequence (Q13093 whole entry, looked up): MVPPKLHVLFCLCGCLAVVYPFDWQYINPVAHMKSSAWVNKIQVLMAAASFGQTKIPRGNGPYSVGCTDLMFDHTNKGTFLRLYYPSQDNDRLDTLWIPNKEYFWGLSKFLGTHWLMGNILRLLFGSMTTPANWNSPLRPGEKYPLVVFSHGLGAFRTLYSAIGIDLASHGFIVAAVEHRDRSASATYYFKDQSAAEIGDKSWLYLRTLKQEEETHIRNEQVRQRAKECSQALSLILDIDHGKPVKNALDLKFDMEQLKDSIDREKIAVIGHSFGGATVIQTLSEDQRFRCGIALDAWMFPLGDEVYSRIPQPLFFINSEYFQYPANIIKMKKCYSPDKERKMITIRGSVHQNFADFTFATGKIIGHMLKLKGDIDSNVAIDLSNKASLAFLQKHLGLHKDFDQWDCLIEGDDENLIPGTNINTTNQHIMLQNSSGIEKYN
# pPAFAH confirm – pPAFAH (PLA2G7) enzyme inhibitors, confirmation, biochemical, fluorescence polarization, human; shares compounds with pPAFAH inh; recombinant pPAFAH, FP-Rh probe fluorescence polarization; inhibition, % at 3.39 µM; actives 72% (n = 2,300); AID 463230, 2010;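 active means mean inhibition of the triplicate above the hit cutoff set for the earlier primary screen, cut at about 25% in these data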;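 further: 0% = enzyme with DMSO and 100% = wells lacking pPAFAH enzyme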
# PAFAH2 confirm – PAFAH2 enzyme inhibitors, confirmation, biochemical, fluorescence polarization, human; shares compounds with PAFAH2 inh; AID 493030, 2011; recombinant PAFAH2, FP-rhodamine activity probe; inhibition, % at 3.39 µM; actives 65% (n = 2,300);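 active means mean inhibition over three repeats above a set limit taken from the earlier primary screen, cut at about 30% in these data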;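 further: inhibitor blocks binding of rhodamine activity probe so polarization falls; 0% = enzyme with DMSO and 100% = wells lacking PAFAH2 protein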
# The depositor's hits bear a star; . = not tested or not shown. Sampled rows, rich in hits. Any-hit rate of the full collection: about 3.4%.
SMILES,PP1 counter,PAFAH2 inh,PAFAH1B2 FP inh,PP5 inh,PAFAH1B3 FP inh,pPAFAH inh,pPAFAH confirm,others
Cc1ccc(/C(N)=N/OC(=O)CCc2ccccc2)cc1,6,3,9,0,2,4,.,
O=C(c1cc(O)c(O)c([N+](=O)[O-])c1)c1ccccc1F,2,68*,14,1,29*,59*,81*,
CC(C)(C)C(=O)O/N=C(\N)Cc1ccc(-c2csnn2)cc1,0,1,4,-2,1,5,.,
N#C/C(=C\c1ccc(O)c(O)c1)C(=O)Nc1cccc2ncccc12,13,49*,10,2,15,52*,70*,
COc1cc(C=NNc2ccc(S(=O)(=O)Nc3ccccc3C(=O)O)cc2[N+](=O)[O-])ccc1O,.,48*,31*,.,21,63*,78*,
OCCN1CCN(CCCN2c3ccccc3Sc3ccc(Cl)cc32)CC1,1,3,0,-1,-3,39*,33*,
CCOc1cc(N2CCOCC2)c(OCC)cc1NC(=O)CN1C(=O)NC(C)(c2ccc(OC)cc2)C1=O (stereo unspecified),.,3,1,.,2,.,.,
CCCn1c(SCC(=O)Nc2cc(C(=O)O)ccc2C)nc2sc3c(c2c1=O)CCC3,1,-5,4,-1,6,-2,.,
CC/C(=N\NC(=O)CNC(=O)/C=C/c1ccc(OC)cc1)c1ccccc1,-7,5,-2,1,11,-6,.,
O=C(NCc1ccccc1)c1ccc2nccnc2c1,-1,3,7,-1,18,4,.,
COc1ccccc1NS(=O)(=O)c1ccc(C)c(C(N)=O)c1,-2,3,-2,1,3,58*,1,
COc1ccccc1NC(=O)c1cccc2c(Br)cccc12,-1,4,-1,3,8,1,.,
CCS(=O)(=O)N1CCC(C(=O)Oc2ccc(C)c(C)c2)CC1,0,-2,5,3,2,2,.,
NS(=O)(=O)c1ccc(CCNC(=O)CSCC(=O)Nc2ccc(Cl)cc2)cc1,-4,-4,2,-1,0,5,.,
CCOc1cc(/C=C(/C#N)c2nc3ccccc3[nH]2)ccc1OCc1ccc(C(=O)O)o1,1,-1,8,5,11,5,.,
O=C(O)CC(C(=O)O)N1C(=O)/C(=C/C=C/c2ccco2)SC1=S (stereo unspecified),11,22,5,2,8,68*,10,
O=C(NC(=S)Nc1ccccc1[N+](=O)[O-])c1ccccc1Cl,-2,6,3,2,7,8,.,
O=c1cc(-c2ccccc2Cl)oc2c(NS(=O)(=O)c3cc(Cl)cc(Cl)c3O)ccc(O)c12,27*,12,13,1,14,41*,78*,
CCOP(=O)(OCC)c1nc(-c2cccc3ccccc23)oc1NCCc1ccc(OC)cc1,1,6,-1,4,7,38*,44*,
CC(=O)c1sc2nc(-c3cccs3)ccc2c1N,8,5,8,0,7,4,.,
CCCc1nn2c(=O)cc(O)nc2s1,3,5,-2,3,0,-5,.,
O=C(ON=C1CCN(S(=O)(=O)c2ccccc2)CC1)c1cccc(Cl)c1,0,82*,17,-1,9,13,.,PAFAH2 confirm=79*
COc1cccc2[nH]c(C(=O)NCc3ccccc3)cc12,2,-7,5,3,0,3,.,
COc1ccc(CCn2c(C)cc(C(=O)CSc3nc(N)cc(=O)[nH]3)c2C)cc1,9,-4,1,9,-2,35*,31*,
CC(=O)N1CCc2cc(S(=O)(=O)NCC(=O)NCc3ccc(F)cc3)ccc21,-1,1,0,0,1,0,.,
SMILES,PP1 counter,PAFAH2 inh,PAFAH1B2 FP inh,PP5 inh,PAFAH1B3 FP inh,pPAFAH inh,pPAFAH confirm,others
COc1ccc(S(=O)(=O)N2CCCCC2)cc1NC(=O)c1cccc(S(=O)(=O)N2CC(C)OC(C)C2)c1 (stereo unspecified),.,0,0,.,-1,.,.,
CC(NC(=O)COC(=O)c1cccc(S(=O)(=O)N2CCCC2)c1)c1ccccc1 (stereo unspecified),.,53*,5,.,9,10,.,PAFAH2 confirm=40*
O=c1cc(-c2ccccc2)oc2cc(O)c(O)c(O)c12,.,22,3,.,17,56*,69*,
N/C(=N\OC(=O)CCC1CCCC1)c1ccccc1,2,5,6,2,7,6,.,
Cc1ccc(C(=O)c2sc(Nc3ccccc3)c(C#N)c2N)cc1,1,7,6,6,-3,24,.,
Nc1ccc(O)cc1C(=O)OCC(=O)c1ccc(C2CCCCC2)cc1,3,12,6,6,5,51*,26*,
C[C@H](CO)N1C[C@H](C)[C@@H](CN(C)C(=O)NC2CCCCC2)Oc2c(NC(=O)Nc3ccc(C(F)(F)F)cc3)cccc2C1=O,.,-4,8,.,-5,1,.,
O=c1c2c([nH]c3ccccc13)C(=C1CCCC1)CC2,-2,33*,9,2,12,16,.,PAFAH2 confirm=7
CCCCN(C(=O)c1cc(S(=O)(=O)N2CCOCC2)ccc1Cl)c1c(N)n(CC(C)C)c(=O)[nH]c1=O,-4,4,5,-1,5,3,.,
O=C(CC(NC(=O)C(F)(F)F)c1ccccc1)Nc1nnc(CCc2ccccc2)s1 (stereo unspecified),11,-25,-5,2,-24,-7,.,
O=C(O/N=C(\c1ccccc1)c1ccncc1)c1ccccc1Cl,10,25,88*,-1,9,45*,23,
COc1cc(C(=O)Oc2c(CN3CCOCC3)cc(Cl)c3cccnc23)cc(OC)c1OC,7,4,1,1,5,40*,5,
Cc1ccc(N2NC(=O)/C(=C\c3cc4c(cc3[N+](=O)[O-])OCO4)C2=O)cc1C,13,50*,16,1,7,48*,15,

# Screening data: PubChem, The Scripps Research Institute Molecular Screening Center
